# High-throughput results: PubChem BioAssay, National Center for Advancing Translational Sciences (NCATS)
# A selection: hits, their analogues and other compounds. The true share with any hit is near 1.7%.
# Caspase-1 inhib = allosteric or competitive inhibitors of human caspase-1; Potency, µM (series often up to 57.5 µM), for inactives: at the top dose activity change, negative = inhibition, hits mostly inhibitors; Caspase-1 enzyme, Ac-WEHD-AFC fluorogenic rate; P29466; actives 0.03% (n = 75,000);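 also: plate controls were vehicle for no effect and no substrate for full effect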
# ERK AVP inh = inhibitors of vasopressin-stimulated ERK signaling pathway | HEK293-V1b, vasopressin-stimulated pERK AlphaScreen | Potency, µM (titrated, usually from 57.5 µM), for inactives: at the top dose activity, negative = inhibition, most hits filed as inhibitors | actives 0.99% (n = 72,000); also: % is scaled to controls: 0 for no effect and ±100 for the full control effect; nearly all actives have a fitted effect of over 55% in size
#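 HEK293 cells stably expressing V1b receptor, seeded overnight in 1% FBS, were treated with compounds for 30 min at 37C, then stimulated 5 min with 25 nM vasopressin; phospho-ERK read by AlphaScreen SureFire after lysis.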
# 15-hLO inh = 15-hLO (ALOX15) enzyme inhibition; purified 15hLO-1, xylenol orange hydroperoxide absorbance; P16050; Potency, µM (top dose mostly 57.1 µM), for inactives: top-dose activity change, negative = inhibition, most hits filed as inhibitors; actives 1.4% (n = 74,000); also: % is scaled to controls: 0 for no effect and ±100 for the full control effect; nearly all actives have a fitted effect of over 55% in size
#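 Purified human 15hLO-1 (40 nM) in 25 mM Hepes pH 7.5, 0.01% Triton X-100, preincubated 15 min RT with compound, then 50 uM arachidonic acid for 6 min. Hydroperoxide read by ferrous/xylenol orange, 30 min; 573/405 nm absorbance ratio gave progress.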
# ALOX15B inhib = blocks human 15-lipoxygenase 2 activity | purified 15hLO-2, xylenol orange hydroperoxide absorbance | Potency, µM (series often up to 57.1 µM), for the others: at the highest dose activity change, negative = inhibition, actives largely listed as inhibitors | O15296 | actives 0.56% (n = 110,000); also: % is scaled to controls: 0 for no effect and ±100 for the full control effect; nearly all actives have a fitted effect of over 60% in size
#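 Purified human 15hLO-2 (50 nM final) preincubated with compounds 15 min at room temperature in 25 mM Hepes pH 7.5, 0.01% Triton X-100, then 45 uM arachidonic acid added for 90 min; hydroperoxide detected via ferrous/xylenol orange, 573/405 nm absorbance ratio.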
# Casp7 inh = allosteric or competitive inhibitors of human caspase-7; recombinant caspase-7, Ac-DEVD-AFC fluorescence rate; Potency, µM (top dose mostly 57.5 µM), inactives show at the top dose activity change, negative = inhibition, most hits filed as inhibitors; actives 0.02% (n = 75,000); active = well fitted inhibition curve with a large enough effect in the main read-out, with a control signal flat, not every such curve was filed as active; inconclusive = small, poorly fitted or top-dose-only effect, or a change in a side signal; also: % of control where 0% means no effect
# * hit, by the source's call; ? = inconclusive; nt = no result given; ! = a repeat was not active; [ ] = dose if it differs, or a comment. Unless noted, calls follow the shape of the dose curve; as a rule, active = well fitted curve in the direction sought with a large enough effect; inconclusive = small, poorly fitted or top-dose-only effect, or another doubt; inactive = no such curve, though single readings can be large; an effect the other way counts as inactive or inconclusive. Potency is read from the fitted curve at half-maximal effect.
SMILES,Caspase-1 inhib,ERK AVP inh,15-hLO inh,ALOX15B inhib,Casp7 inh
O=c1c2ccccc2sn1-c1ccc(S(=O)(=O)N2CCCC2)cc1,0%,-2%,0.1µM*,0.4µM*,0%
COc1c2c(nc3ccccc13)O[C@@H]([C@@](C)(O)CO)C2,0%,-17%,-3%,6%,2%
c1ccc(CNc2ncnc3c2oc2ccccc23)nc1,nt,nt,nt,-4%,nt
CCC(=O)c1ccc(N2CCN(C(=O)COc3ccc(F)cc3)CC2)c(F)c1,-2%,3.2µM*,3%[11.4 µM],12%,-2%
N#Cc1c(N)nc2c(c1-c1ccc3c(c1)OCO3)CCCCCC2,-1%,-14%,-2%,-15%,-3%
COc1ccc(C2C(C#N)=C(N)Oc3cc(O)ccc32)cc1OC (stereo unspecified),nt,?,10µM*,-15%,?
CC(=O)[C@@H]1[C@@H]2C(=O)N(c3ccc(F)c(Cl)c3)C(=O)[C@@H]2C2c3ccccc3C=CN21 (stereo partly specified),32µM*,-17%,?,nt,?
O=c1ccc2cc3c([nH]c4ccc(Br)cc43)oc-2c1O,-2%,-25%,25µM*,-20%[2.29 µM],-13%
CCCCn1c(SCC(=O)NC(=O)NCc2ccco2)nc2cc(S(N)(=O)=O)ccc21,-3%,?,10µM*,-10%,-19%
C1COC1,-2%,-2%,7%,8%,0%
C=CCC1C=CC(Oc2ccc(OC)cc2)C(COC(=O)c2ccc(Br)cc2)O1 (stereo unspecified),-2%[11.5 µM],18%[11.5 µM],?,nt,-1%[11.5 µM]
CC(C)(C)N1C(=O)[C@H]2[C@@H]3[C@H](O)C=CC(=O)[C@H]3CC[C@H]2C1=O,1%[11.5 µM],-3%[11.5 µM],0%[11.4 µM],nt,0%[11.5 µM]
CC(=O)O[C@](C)(CCC=C(C)C)C1CC=C(C)CC1 (stereo partly specified),1%,13%,13µM*,3%,1%
COc1cccc(Cn2c(=O)cnc3cnc(Nc4cccc(OC)c4)nc32)c1,?,?,-13%,-9%,-26%
CC(=O)c1ccc(N2CCN(C(=O)COc3ccc(F)cc3)CC2)c(F)c1,-5%,-25%,-1%,-9%,-4%
C[N+](C)(C)c1cc2c(nn1)Nc1ccccc1S2,-3%[11.5 µM],-16%[11.5 µM],?,7%[11.4 µM],-9%[11.5 µM]
COc1ccc(/C=C/C(=O)c2ccc[nH]2)cc1OC,nt,nt,nt,-8%,nt
CC(C)(Oc1ccc(-c2cccc3ccccc23)cc1)C(=O)O,-4%[11.5 µM],-3%[11.5 µM],5%[11.4 µM],-8%[11.4 µM],-23%[11.5 µM]
Cc1cccc2sc(NC(=O)CSCc3ccccc3)nc12,nt,nt,nt,5%,nt
COc1ccc(/C=C/C(=O)c2ccc(O)cc2O)cc1,2%,?,20µM*,8%,-1%
COc1ccccc1N1CCN(C(=O)COc2ccc(Cl)cc2)CC1,1%,32µM*,-27%,9%,-2%
COc1cccc(-c2cc(NCc3ccc(OC)cc3OC)ncn2)c1,-5%,-15%,-20%,31%,-5%
NS(=O)(=O)c1ccc(Nc2nc(-c3ccc(O)cc3)cs2)cc1,1%,?,25µM*,-10%,1%
COc1ccccc1N1CCN(C(=O)CCc2ccc(S(=O)(=O)NC(C)C)cc2)CC1,-2%,-27%,1%,-1%,1%
NC(=O)C[C@@H](N)c1nn[nH]n1,2%[11.5 µM],-6%[11.5 µM],4%[11.4 µM],-5%[11.4 µM],1%[11.5 µM]
SMILES,Caspase-1 inhib,ERK AVP inh,15-hLO inh,ALOX15B inhib,Casp7 inh
CC(CCc1ccccc1)NC(=O)C1CCN(C(=O)c2sccc2-n2cccc2)CC1 (stereo unspecified),1%,-16%,-4%,5%,-2%
O=c1[nH]c(SCc2cccc([N+](=O)[O-])c2)nc2nc[nH]c12,0%[11.5 µM],-1%[11.5 µM],-11%[11.4 µM],-6%[11.4 µM],-1%[11.5 µM]
CC1(C)OCC(CSC2=C(SCC3COC(C)(C)O3)C(=O)c3ncccc3C2=O)O1 (stereo unspecified),?,16µM*,?,1%,-9%
O=C(/C=C/c1ccccc1)c1ccc(O)cc1O,?,?,20µM*,3%,-2%
O=C(O)/C=C\C(=O)N1Cc2cc3ccccc3nc2C1,-3%[11.5 µM],9%[11.5 µM],-3%[11.4 µM],-4%[11.4 µM],-1%[11.5 µM]
Nc1c(N=Nc2ccc(-c3ccc(N=Nc4cc(S(=O)(=O)O)c5ccccc5c4N)cc3)cc2)cc(S(=O)(=O)O)c2ccccc12,nt,nt,nt,3.2µM*,nt
O=C1N=C(N2CCOCC2)S/C1=C/c1ccc(-c2ccccc2Cl)o1,nt,nt,nt,-9%,nt
O=C1C[C@@H](O)[C@@H](O)[C@@H]2[C@H]3C(=O)N(c4ccc(F)cc4F)C(=O)[C@@H]3CC[C@H]12,0%[11.5 µM],-5%[11.5 µM],13%[11.4 µM],nt,1%[11.5 µM]
C[C@H]1C=C2C=C[C@H](C)[C@H](CC[C@@H]3C[C@@H](O)CC(=O)O3)[C@H]2[C@@H](OC(=O)[C@@H](C)CCO)C1,-3%,12%,?,19%,-5%
O=C1OCCC1Sc1nc2ccccc2n1-c1ccccc1 (stereo unspecified),-7%,16µM*,-1%,-1%,-3%
CC(C)=NO[C@@H](C)c1cn([C@H](CO)Cc2ccccc2)nn1,-1%[11.5 µM],12%[11.5 µM],6%[11.4 µM],nt,1%[11.5 µM]
COc1ccc(S(=O)(=O)/N=C2/C=CC(=O)C(C)=C2C)cc1,nt,nt,nt,13µM*,nt
N#CC1=C2SCN(Cc3ccco3)CN2C(=O)CC1c1cccc2ccccc12 (stereo unspecified),-5%,?,7.9µM*,?,-11%
Cc1ccc(S(=O)(=O)c2cc3c(=O)n4ccccc4nc3n(Cc3ccco3)c2=N)cc1C,nt,19%,32µM*,nt,?
Nc1cc(-c2ccccc2)ccc1O,1%,14%,7.9µM*,13µM*,1%
COc1ccc(OC)c(NC(=O)c2cc(-c3cc(Cl)ccc3O)n[nH]2)c1,1%,25µM*,-15%,-7%,-8%
CC(C)(C)NC(=S)Nc1ccc(Br)cc1,nt,nt,nt,-30%,nt
O[C@@H](c1cc(C(F)(F)F)nc2c(Cl)cc(Cl)cc12)[C@@H]1CCCCN1,2%[11.5 µM],-17%[11.5 µM],-3%[11.4 µM],32%[11.4 µM],-1%[11.5 µM]
Cc1cc(O)c(NC(=S)NC(=O)c2ccc(-c3ccc(Cl)cc3)o2)cc1C,nt,nt,nt,13µM*,nt
C[n+]1cc2c3c(ccc2c2ccc4cc5c(cc4c21)OCO5)OCO3,-6%,25µM*!,10µM*,5µM*,-5%
Cc1ccc(-c2cc(-c3ccccc3Cl)[nH]n2)c(O)c1,-4%,-27%,nt,-7%,-10%
O=C1S/C(=C\c2ccc(N3CCOCC3)o2)C(=O)N1Cc1c(F)cccc1Cl,nt,nt,nt,6.3µM*,nt
C=CCOCC1CN2C(CCC(C)C2c2ccc(Br)cc2)C(=O)O1 (stereo unspecified),0%[11.5 µM],-5%[11.5 µM],8%[11.4 µM],nt,0%[11.5 µM]
c1ccc2[nH]c(CN3CCN(c4ncnc5c4oc4ccccc45)CC3)nc2c1,-3%,13µM*,-11%,50%,-2%
Cc1nn(-c2nc3ccccc3s2)c(C)c1Oc1ccccc1O,-3%,?,16µM*,nt,-1%
Cc1nc(NCc2ccccc2)c2nc(-c3ccccc3)n(CC3CCN(C)CC3)c2n1,0%,9%,1%,18%,0%
